The source of these data is ChEMBL document CHEMBL4513216, “Probing the Open Global Health Chemical Diversity Library for Multistage-Active Starting Points for Next-Generation Antimalarials” (ACS Infect Dis, 2020).

Hit rate of the full screen: of about 68,000 compounds, about 2,700 (4%) showed an effect of 50% or more. This excerpt belongs to a sample that is enriched for strong results.

In this test the test system is Plasmodium berghei. In words: Screen against P. berghei liver stage (PbLuc), transformed with Luciferase, at 2uM. The following applies: tested at 2 uM. The format is functional, HepG2.
As for `c1ccc(CO[C@H]2CC[C@H]3[C@H]2OCCN3CCN2CCCCC2)nc1`, the INHIBITION is on record as 27.42%. Take `CN(C)C(=O)N1C[C@H]2CN(Cc3cccc(F)c3)C(=O)[C@H]2C1`: the INHIBITION turned out to be 18.8%.

As to `CCN1CC2(CC1=O)CN(C(C)=O)CCN(S(=O)(=O)CC)C2` (centres undefined), the INHIBITION is given as -161.57%. Next, `Cc1cc(NC(=O)Cn2nc(C)c(C#N)c2N)ccc1Br`: 55.86%; `COc1ccc(CNC(=O)CCc2nnc3ccccn3c2=O)cc1`: 8.41%.

Regarding `O=C1CC(c2ccccc2)C2(CCN(Cc3ccncc3)CC2)N1` (centres undefined), the INHIBITION is reported as 54.07%. With `Clc1ccc(-c2nnc([C@H]3CCN(C4CCCCC4)C3)o2)cc1` the figure was -57.27%. Regarding `COc1ccc2c(c1)CCN(Cc1cscn1)CC2`, the INHIBITION turned out to be 1.54%. With `c1cc(-c2noc([C@@H]3CCCN3CC3CC3)n2)cc(N2CCCC2)n1` the figure was 74.33%; with `O=C(C1CCCC1)N1CCC2(CC1)COCCN2CC1CC1`, -11.91%. Next, `CCOCC(O)CN1CCN(C(=O)c2ccccc2F)CC1` (centres undefined): 30.29%; `CCOCC(O)CN1CCN(C(=O)c2cnc3n[nH]c(C)c3c2)CC1` (centres undefined): 21.89%. Next, `CC1=C[C@@H](CC#N)[C@H](C(C)C)C[C@H]1CC(=O)N1CCN(C)CC1`: 62.8%. For `O=C([C@H]1COC[C@H]2CN(C3CCOCC3)C[C@H]21)N1CCCCO1`, the INHIBITION is on record as -3.25%.

Regarding `CC(C)C(=O)N1CC[C@H]2N(C)CC[C@@]2(C(=O)N2CCOCC2)CC1`, the INHIBITION was 35.34%. With `CCc1nc(CN2CCN(C(=O)c3cc(C)no3)CC2)cs1` the figure was 36.73%; with `CN(C)S(=O)(=O)N1CCC(Oc2cccnn2)CC1`, 20.38%. Next, `CC(C)c1nnc(NC(=O)C2CSCN2C(=O)C2CCC2)s1` (centres undefined): -52.32%; `COc1cc(CN(C(=O)Nc2cccnc2OC)C2CC2)ccc1O`: -34.31%; `COCc1ccc(C(=O)N2CCOCC2c2ccc(C)o2)cc1` (centres undefined): 62.13%. With `O=C(CN1CCS(=O)(=O)CC1)Nc1ccc(N2CCCC2)nc1` the figure was -4.89%; with `CCC(O)CN1CCN(C(=O)C2(c3ccc(C)c(OC)c3)CC2)CC1` (centres undefined), -10.44%.

For `Cn1ccnc1C(=O)N[C@@H]1CN(Cc2ccoc2)[C@@H]2CCCO[C@@H]21`, the INHIBITION worked out at 26.76%. Next, `Cn1ccc2ccnc(CC3CN(C(=O)c4cscn4)C3)c21`: 52.82%; `Cn1ccnc1SCCNC1CCN(c2ncccn2)CC1`: 50.98%; `CCn1nc2c(cc1=O)CN(Cc1nc(-c3ccccn3)no1)CC2`: -27.03%. Next, `CCNC(=O)c1ncn2c1CN(C)S(=O)(=O)c1ccccc1-2`: -64.43%; `Cc1cccc(CN2CCC3(CC2)CN(c2cnn(C)c2)C(=O)CO3)n1`: -29.81%. Next, `Cc1ccc2c(c1)C1(CCN(C(N)=O)CC1)CN2C(=O)N(C)C`: -22.42%.
